The record followed here is ChEMBL document CHEMBL4513146, “CO-ADD screening of Karazin Kharkiv National University (Ukraine) compounds”.

SMILES strings stand for the structures. Results with a measured potency or affinity are listed apart.

One assay has as its system Klebsiella pneumoniae. As to conditions: Concentration 32 ug.mL-1;; ASSAY_TEST Inhibition of Bacterial Growth; detection method Absorption (OD600); MEDIA CAMHB; plate type 384well; NBS; CORNING #3640; time 18 hr.
In a further assay the test system is Candida albicans. As to conditions: Concentration 32 ug.mL-1; ASSAY_TEST Inhibition of Fungal Growth; detection method Absorption (OD530).
A further assay deals with Cryptococcus neoformans. As to conditions: Concentration 32 ug.mL-1; ASSAY_TEST Inhibition of Fungal Growth; detection method Resazurin; Absorption (OD600-OD570); plate type 384well; NBS; CORNING #3640.

Regarding `O=C(Cn1nc2ccc(Sc3ccccc3)nn2c1=O)Nc1ccc(Cl)cc1`, the Inhibition in the assay with Klebsiella pneumoniae was 9.24%; in the assay on Candida albicans it was 8.96%; in the assay with Cryptococcus neoformans, -7.55%.
The matching figures for `O=S(=O)(c1cccn2cnnc12)N(Cc1ccc(F)cc1)c1ccc(F)c(F)c1`: 4.99%, 2.27% and -6.23%.
Taken in the same sequence, the figures for `Cc1cc(C)cc(Nc2nc(C)cc3nn(CC(=O)Nc4ccc(F)cc4F)c(=O)n23)c1` were 15.5%, 32.59% and -6.19%.
Taken in the same sequence, the figures for `CC(C)c1ccc(N(Cc2ccccc2)S(=O)(=O)c2cccn3cnnc23)cc1` were 5.94%, 6.69% and -11.77%.
Consider `CCCCNC(=O)Cn1nc2n(Cc3ccco3)c(=O)c3sccc3n2c1=O`, for which the Inhibition in the assay on Klebsiella pneumoniae was 5.33%; in the assay with Candida albicans it was 0.44%; in the assay on Cryptococcus neoformans it was -11.54%.
With `COc1cccc(Sc2nc3ccccc3n3c(=O)n(CC(=O)Nc4ccc(C)c(C)c4)nc23)c1`, the Inhibition in the assay on Klebsiella pneumoniae was 5.05%; in the assay with Candida albicans it was 20.61%; in the assay on Cryptococcus neoformans, -4.85%.
The matching figures for `COc1ccc(-c2cc3c4nn(CC(=O)Nc5ccccc5)c(=O)n4ccn3n2)cc1`: 8.66%, 6.28% and -7.06%.
The matching figures for `CCCCOc1ccc(-c2cc3c4nnc(SCC(=O)NCc5ccc(C)cc5)n4ccn3n2)cc1`: 3.76%, 12.04% and -14.64%.
The matching figures for `CC(C)Cn1c(=O)c2sccc2n2c(=O)n(CC(=O)NC(C)(C)C)nc12`: 2.39%, -0.9% and -15.87%.
For the compound `CCc1ccc(N(Cc2ccccc2C)S(=O)(=O)c2cccn3c(C)nnc23)cc1`, the Inhibition is listed as 3.93% in the assay on Klebsiella pneumoniae, 5.07% with Candida albicans and -8.38% in the assay with Cryptococcus neoformans.
Take `CCOc1ccc(NC(=O)Cn2nc3c4cc(-c5ccc(C)c(C)c5)nn4ccn3c2=O)cc1`: the figures for the Inhibition with Klebsiella pneumoniae, in the assay on Candida albicans and in the assay on Cryptococcus neoformans were 8.27%, 0.04% and -13.03%, respectively.
The matching figures for `O=C(Cn1nc2c(SC3CCCCC3)nccn2c1=O)Nc1cccc(Cl)c1`: -2.02%, 27.21% and -17.97%.
The matching figures for `CC(C)c1nnc2c(=O)n(CC(=O)Nc3ccc4c(c3)OCO4)c3ccccc3n12`: 6.48%, 6.2% and -25.4%.
Taken in the same sequence, the figures for `CCc1ccccc1Sc1nccn2c(=O)n(CC(=O)Nc3cc(Cl)c(OC)cc3OC)nc12` were -2.45%, 17.44% and -4.37%.
In the case of `CCCCn1c(=O)c2sccc2n2c(=O)n(CC(=O)c3ccc(C)cc3C)nc12`, the Inhibition is 10.99% in the assay with Klebsiella pneumoniae, -0.48% in the assay with Candida albicans and -20% in the assay on Cryptococcus neoformans.
Take `O=C1CCCN1c1ccc(Cn2nc3ccc(-c4ccccc4)nn3c2=O)cc1`: the Inhibition in the assay with Klebsiella pneumoniae is listed as 10.51%; with Candida albicans, -0.02%; with Cryptococcus neoformans, -12.26%.
Taken in the same sequence, the figures for `COc1ccc(NC(=O)Cn2nc3c4cc(-c5cc(C)ccc5C)nn4ccn3c2=O)c(OC)c1` were 9.51%, 3.64% and -9.3%.
Taken in the same sequence, the figures for `O=C(Cn1nc2c3c4c(sc3ncn2c1=O)CCCC4)NCc1ccc(F)cc1` were 9.92%, 15.82% and -14.13%.
The matching figures for `Cc1nnc2c(S(=O)(=O)N(Cc3cccc(F)c3)c3cccc(F)c3)cccn12`: 14.45%, 2.41% and -6.64%.
Turning to `Cc1ccc(NC(=O)Cn2nc3c(N4CCOCC4)nccn3c2=O)cc1F`, the Inhibition is 7.04% in the assay on Klebsiella pneumoniae, 3.27% in the assay with Candida albicans and -4.33% in the assay on Cryptococcus neoformans.
On to `O=C(Cn1nc2c3cc(-c4ccc(Cl)cc4)nn3ccn2c1=O)N1CCN(c2ccccc2)CC1`, for which the Inhibition in the assay on Klebsiella pneumoniae is 10.64%; in the assay with Candida albicans, 0.94%; in the assay with Cryptococcus neoformans, -23.41%.
For the compound `Cc1ccc(-c2ccc3nn(Cc4cc(F)cc(F)c4)c(=O)n3n2)cc1C`, the values for the Inhibition in the assay on Klebsiella pneumoniae, in the assay with Candida albicans and in the assay on Cryptococcus neoformans were 3.15%, 0.47% and -8.58%, respectively.
For the compound `O=C(CSc1nnc2c(=O)n(-c3ccccc3)ccn12)Nc1cccc(F)c1`, the values for the Inhibition with Klebsiella pneumoniae, in the assay on Candida albicans and in the assay on Cryptococcus neoformans were 2%, 7.33% and -21.7%, respectively.
The matching figures for `Cc1ccc(Cn2c(=O)c3ccccc3n3c(=O)n(CC#N)nc23)cc1`: 6.47%, -0.23% and -25%.
The matching figures for `O=C(Cn1nc2c(N3CCOCC3)nc3ccccc3n2c1=O)Nc1ccccc1Br`: 11.27%, 1.17% and -27.52%.
The matching figures for `O=C(Cn1nc2c3cc(-c4ccc(F)cc4)nn3ccn2c1=O)Nc1ccccc1`: 5.09%, 9.56% and -11.97%.
In the case of `CCc1nnc2c(S(=O)(=O)N(Cc3cccc(OC)c3)c3ccc(F)cc3)cccn12`, the Inhibition in the assay on Klebsiella pneumoniae is -0.6%; with Candida albicans, 3.42%; in the assay on Cryptococcus neoformans it was -6.42%.
The matching figures for `CC1CCCN(c2nccn3c(=O)n(CC(=O)Nc4ccc(Br)cc4F)nc23)C1` (stereo not given): 5.81%, 5.05% and -8.97%.
As for `CSc1ccc(CNC(=O)Cn2nc3c(Oc4cccc(C)c4C)nccn3c2=O)cc1`, the Inhibition in the assay with Klebsiella pneumoniae is 12.69%; in the assay on Candida albicans, 0.27%; with Cryptococcus neoformans, -6.54%.
Taken in the same sequence, the figures for `CCc1ccccc1Sc1nccn2c(=O)n(CC(=O)N3CCN(c4ccccc4F)CC3)nc12` were 1.78%, 4.04% and -15.46%.
